An excerpt weighted towards active compounds, which were near 13% of everything screened.
HCV inh = HCV inhibition; Potency, µM (top dose mostly 41.8 µM), usual class: inhibitors; AID 651820; Huh7.5.1 HCVcc-Cre infection, luciferase reporter, 44 h; 3.4% of 340,000 active
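Cells (1,000/well) were plated 4 h before compound, then infected with HCVcc-Cre virus (~0.5 moi). After 44 h further culture, infection was read as luciferase luminescence following a 15 min substrate incubation at room temperature.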
Pf growth 96h = P. falciparum growth inhibition at 96 hour, primary screen for plastid delayed-death inhibitors; AID 504834; P. falciparum luciferase reporter growth, 96 h; Potency, µM (titrated, usually from 28.7 µM), hits mostly inhibitors; 6.9% of 320,000 active
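Two-generation exposure (96 h) targets delayed-death phenotype. Reporter parasites carrying integrated firefly luciferase, in red cells at 2% hematocrit and 0.05% parasitemia final, kept at 37 C, 5% CO2; luminescence loss indicates inhibition.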
Pf growth 48h = inhibits P. falciparum growth in the first generation, 48 h; 5.9% of 310,000 active; Potency, µM (highest dose often 28.7 µM), actives largely listed as inhibitors; P. falciparum luciferase growth in erythrocytes, 48 h
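First compound was added to culture medium, then infected red cells at 0.1% parasitemia and 2% hematocrit (final). After incubation at 37 C under 5% CO2, luciferase detection reagent was dispensed and light output recorded.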
HCMV antiviral = human cytomegalovirus inhibition | HFF cells, HCMV-luciferase reporter, 72 h; stronger effect = lower value | activity change, negative = inhibition, % at 57.5 µM | 4.5% of 410,000 active | AID 1259415; in the data active = activity change below about -60%; inconclusive = no clear call, values can overlap the other calls; inactive = above about -39%
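Inhibition of viral replication was scored as loss of reporter luminescence in HFFs infected with HCMV-luciferase (MOI 1 PFU/cell) for 72 h; compounds tested at 2 doses, normalized to buffer and Salinomycin controls.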
A number is an active result; ! = not confirmed by another sample; [ ] = another dose, or the depositor's remark. Unless noted, calls come from the whole dose curve; as a rule, active = well fitted inhibition curve with a large enough effect; inconclusive = small, poorly fitted or top-dose-only effect, or another doubt; inactive = no such curve, though single readings can be large or run the other way.

Screening CCN(CC#CCC(O)(c1ccccc1)c1ccccc1)C(C)C returned HCV inh inactive, Pf growth 96h inconclusive, Pf growth 48h 8.3µM and HCMV antiviral inconclusive.
Cc1ccc(CNC(=O)CN2C(=O)C3(SCC(=O)N3c3ccc(F)c(F)c3)c3ccccc32)cc1 (centres undefined) was read as HCMV antiviral inactive.
Screening O=C(Nc1ccc(Oc2cccnc2)nc1)c1ccc(C(F)(F)F)cc1 returned HCV inh 2.2µM, Pf growth 96h inconclusive, Pf growth 48h inconclusive and HCMV antiviral -72.
CCCn1c(Nc2nc3ccccc3n2C)nc2ccccc21 was read as HCV inh inconclusive, Pf growth 96h 7.38µM, Pf growth 48h 7.38µM and HCMV antiviral -99.8.
For Cc1ccc(N(CC(=O)NCCSCc2ccco2)S(=O)(=O)c2ccc(C)cc2)cc1 the results were HCV inh inconclusive, Pf growth 96h 6.6µM, Pf growth 48h inconclusive and HCMV antiviral inconclusive.
CCCCCCN(C(=O)CCCCCN1C(=O)NC(c2ccc(-c3ccccc3)cc2)C(C(=O)OCc2ccccc2)=C1C)C(C(=O)NCCCC)c1ccc(OCC(=O)OC)cc1 (centres undefined) was read as HCV inh inactive[8.37 µM], Pf growth 96h 4.65µM and Pf growth 48h inconclusive.
`CCOc1ccccc1C1N=C(N)Nc2nc3ccccc3n21` (centres undefined) gave HCMV antiviral inactive.
CC(C)c1cc(C(=O)N2CCCC(N3CCN(c4ccc(F)cc4)CC3)C2)no1 (centres undefined) was read as HCV inh inconclusive, Pf growth 96h inactive, Pf growth 48h inconclusive and HCMV antiviral inactive.
For CCOc1ccc(N2CC(C(=O)N3CCCCCC3)CC2=O)cc1 (centres undefined) the results were HCV inh inactive, Pf growth 96h inactive, Pf growth 48h inactive and HCMV antiviral inactive.
Screening Cc1ccc(Cl)cc1N1CCN(C(=O)c2cccn2-c2nnc(N3CCCCC3)s2)CC1 returned HCMV antiviral inactive.
COc1ccc(C(CNC(=S)NCc2ccccc2)N2CCCC2)cc1 (centres undefined) was read as HCV inh inactive, Pf growth 96h inconclusive, Pf growth 48h inactive and HCMV antiviral inactive.
`COc1ccccc1C(C)Nc1ccc(S(=O)(=O)N2CCN(C)CC2)cc1[N+](=O)[O-]` (centres undefined) gave HCV inh 11.2µM, Pf growth 96h 16.5µM, Pf growth 48h 11.7µM and HCMV antiviral inactive.
O=S(=O)(c1cccc(F)c1)N1CCC(Oc2ccc(-n3cnnn3)cc2)CC1 was read as HCMV antiviral -95.9.
N#Cc1c(N)n(CCCN2CCOCC2)c2nc3ccccc3nc12 was read as HCV inh inactive, Pf growth 96h inactive, Pf growth 48h inconclusive and HCMV antiviral inactive.
CS(=O)(=O)c1ccc(Cl)c(NC(=O)CNC(=O)c2ccc3c(c2)OCO3)c1 was read as HCV inh inactive and HCMV antiviral -61.
`COc1ccc(OC)c(CNC(=O)C2CCN(S(=O)(=O)N3CCC(C)CC3)CC2)c1` gave HCV inh inactive, Pf growth 96h 12µM, Pf growth 48h inactive and HCMV antiviral inactive.
Screening Cc1ccccc1-n1nc2c(c1NC(=O)/C=C\c1ccc3c(c1)OCO3)CSC2 returned HCV inh inconclusive, Pf growth 96h 12µM, Pf growth 48h inconclusive and HCMV antiviral inactive.
`O=C(Nc1ccc(S(=O)(=O)N2CCCC2)cc1)c1ccc2c(=O)n3c(nc2c1)CCCCC3` gave HCV inh 11.2µM, Pf growth 96h inconclusive, Pf growth 48h inactive and HCMV antiviral -90.2.
For Cc1cccc(N(Cc2ccccc2)C(=O)Cc2ccc(S(=O)(=O)N3CCOCC3)s2)c1 the results were HCV inh inactive, Pf growth 96h inconclusive, Pf growth 48h 13µM and HCMV antiviral inactive.
COc1cc(OC)cc(N2C(=O)N(CC(=O)c3ccc(F)cc3)c3ccccc3S2(=O)=O)c1 was read as HCMV antiviral inactive.
CCC(NC(=O)Nc1cc(OC)ccc1OC)c1c(-n2cccc2)sc2c1CCN(CC)C2 (centres undefined) was read as HCMV antiviral -73.
Screening C=C1CCC[C@]2(C)C[C@H]3OC(=O)C(CN(Cc4ccc(OC)c(OC)c4)CC(C)O)[C@H]3CC12 (some centres undefined) returned HCV inh inactive, Pf growth 96h inconclusive, Pf growth 48h inconclusive and HCMV antiviral -99.
Screening CCn1c(=O)c(-c2ccccc2)c(O)c2ccccc21 returned HCV inh inactive, Pf growth 96h inactive, Pf growth 48h inactive and HCMV antiviral inactive.
For CCOC(=O)c1c(N)sc2c1CCC(CC)C2 (centres undefined) the results were HCV inh inactive, Pf growth 96h inactive and HCMV antiviral inactive.
For CCOc1ccc(-n2nc(CO)c(C(=O)NCC(C)O)n2)cc1 (centres undefined) the results were HCMV antiviral inactive.
For CCCCn1c(CCC(=O)O)nc2cc(S(=O)(=O)N3CCCC3)ccc21 the results were HCV inh inactive and HCMV antiviral inactive.
Screening CC(=O)Nc1ccc(S(=O)(=O)N2CCC(Oc3ccc(-n4cnnn4)cc3)CC2)cc1 returned HCV inh inactive, Pf growth 96h inactive, Pf growth 48h inconclusive and HCMV antiviral -88.7!.
CC1N=C2c3ccccc3N=C(SCC(=O)NCc3ccc(Cl)cc3)N2C1=O (centres undefined) was read as HCMV antiviral inactive.
Screening COc1cccc(C(=O)N2CCN(CCc3ccncc3)CC2)c1 returned HCMV antiviral inactive.
Screening O=C(Nc1ccc(F)cc1)C(c1cc2ccccc2o1)N1CCN(c2ccncc2)CC1 (centres undefined) returned HCMV antiviral inactive.
COC(=O)c1cccnc1-n1c(=O)c2cccnc2n(Cc2cccc([N+](=O)[O-])c2)c1=O was read as HCV inh inactive, Pf growth 96h inactive, Pf growth 48h inactive and HCMV antiviral -85.8.
For CC(=O)/C(=N/Nc1ccccc1)Sc1nnc(CCc2ccccc2)n1-c1ccccc1 the results were HCV inh inconclusive, Pf growth 96h inactive, Pf growth 48h inactive and HCMV antiviral inactive.
Screening O=C(c1nnnn1-c1ccc(Br)cc1)C1CC1 returned HCMV antiviral inactive.
For Cc1cccc(C)c1NC(=O)COc1ccccc1C(=O)Nc1ccc(Br)cn1 the results were HCV inh inactive, Pf growth 96h inconclusive, Pf growth 48h inactive and HCMV antiviral -65.
For O=C(O)CN(c1ccc(F)cc1)S(=O)(=O)c1ccc2c(c1)OCCO2 the results were HCV inh inactive, Pf growth 96h inactive, Pf growth 48h inactive and HCMV antiviral inactive.
Screening Cc1ccccc1CCNC(=O)c1ccc(Cn2c(=O)c3cccn3c3cccnc32)cc1 returned HCMV antiviral inactive.
